Records with an inconclusive call do not appear. Calls of active or inactive are those of the source. Rule for the calls: active = hit-call score of the fitted dose curve at least 0.9, where 1 is the maximum; inconclusive = response in the unintended direction; inactive = score below 0.9.

The target of assay [1] is Estrogen receptor (Homo sapiens) (UniProt P03372). Kind of assay: OT_ER_ERaERa_1440: Odyssey Thera (OT) 24-hour HEK293T Protein-Complementation Assay for Estrogen Receptor-alpha/-alpha Homodimer (AID 2283349).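 Note: hits raise fluorescence above DMSO for agonists and antagonists alike.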 The method, boiled down:
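HEK293T, stable ERα LBD (aa 310-547) homodimer PCA; 24 h compound exposure; mean fluorescence intensity (nuclear for agonists, nuclear plus cytoplasmic for antagonists) vs vehicle; positive fitting direction, DMSO baseline.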

In assay [2] the target is T1, Estrogen receptor (Homo sapiens) + Estrogen receptor beta (Homo sapiens) (UniProt P03372+Q92731). Put plainly: OT_ER_ERaERb_0480: Odyssey Thera (OT) 8-hour HEK293T Protein-Complementation Assay for Estrogen Receptor-alpha/-beta Heterodimer (AID 2283352). Summed up: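 HEK293T cells expressing ER-alpha/ER-beta LBD fusions to complementary reporter fragments were dosed with compound for 8 hours. Heterodimer formation was read as increased nuclear (agonist) or nuclear plus cytoplasmic (antagonist) mean fluorescence intensity versus DMSO vehicle.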

The target in assay [3] is T1, Estrogen receptor (Homo sapiens) + Estrogen receptor beta (Homo sapiens). Put plainly: OT_ER_ERaERb_1440: Odyssey Thera (OT) 24-hour HEK293T Protein-Complementation Assay for Estrogen Receptor-alpha/-beta Homodimer (AID 2283356).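 Note: heteromer of ER alpha and ER beta binding domains; hits raise reporter fluorescence and both agonists and antagonists give an increase.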 The method, boiled down:
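HEK293T cells stably expressing a PCA pair of ERα LBD (aa 310-547) and ERβ LBD (aa 263-489) were dosed for 24 h. Fluorescence intensity increase versus DMSO vehicle was fitted as gain-of-signal.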

In assay [4] the target is Estrogen receptor beta (Homo sapiens) (UniProt Q92731). Put plainly: OT_ER_ERbERb_0480: Odyssey Thera (OT) 8-hour HEK293T Protein-Complementation Assay for Estrogen Receptor-beta/-beta Homodimer (AID 2283357).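 Note: active means signal gain over DMSO baseline.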 Summed up: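 ER-beta LBD homodimer PCA stably expressed in HEK293T; 8 h compound exposure, then formaldehyde fixation and Draq5 staining. Gain in nuclear/cytoplasmic fluorescence intensity versus DMSO vehicle, read on laser scanning cytometer.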

Assay [5] concerns the target human Peroxisome Proliferator-activated Receptor alpha (PPARa), PPARA (gene 5465) (UniProt Q07869). Put plainly: NVS_NR_hPPARa: NovaScreen (NVS) Nuclear Receptor Binding Assay for human Peroxisome Proliferator-activated Receptor alpha (PPARa) (AID 2283359).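 Note: activity means loss of TR-FRET signal versus DMSO baseline.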 The method, boiled down: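 Loss of TR-FRET binding signal relative to DMSO was measured 1 h after chemical addition to extracted receptor protein. Chemicals were first tested in duplicate at 25 uM, and actives were followed up in concentration series.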

Assay [6] addresses Glucocorticoid receptor (Homo sapiens) (UniProt P04150). Kind of assay: NVS_NR_hGR: NovaScreen (NVS) Nuclear Receptor Binding Assay for human Glucocorticoid Receptor (GR) (AID 2283363).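 For AC50: activity is loss of specific radioligand binding signal relative to DMSO.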 Summed up: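 Compounds first tested in duplicate at 25 uM, actives followed up in concentration series. Binding to extracted GR protein measured as competitive radioligand displacement, filter scintillation read 16 h post-dosing, normalised to DMSO.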

The target of assay [7] is Nuclear receptor subfamily 1 group I member 2 (Homo sapiens) (UniProt O75469). Put plainly: NVS_NR_hPXR: NovaScreen (NVS) Nuclear Receptor Binding Assay for human Pregnane X Receptor (PXR) (AID 2283365).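 Note: a drop in FRET signal versus DMSO baseline means the compound binds.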 The method, boiled down:
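Cell-free binding assay with extracted human PXR protein, read by TR-FRET 2 h after dosing; loss of signal relative to DMSO baseline indicates binding. Primary screen at 25 uM in duplicate, actives retested in concentration series.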

Assay [8] deals with Estrogen receptor (Homo sapiens) (UniProt P03372). Put plainly: NVS_NR_hER: NovaScreen (NVS) Nuclear Receptor Binding Assay for human Estrogen Receptor (ER) (AID 2283348). Summed up:
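Cell-free MCF7-derived ER preparation, specific radioligand displaced by test compound, read by scintillation counting 18 h post-dosing. Duplicate single-point 25 uM screen, then concentration-response confirmation; DMSO baseline.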

Assay [9] addresses Peroxisome proliferator-activated receptor gamma (Homo sapiens) (UniProt P37231). Put plainly: NVS_NR_hPPARg: NovaScreen (NVS) Nuclear Receptor Binding Assay for human Peroxisome Proliferator-activated Receptor gamma (PPARg) (AID 2283370). Summed up: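 Cell-free binding to extracted PPARg protein, read by fluorescence polarization 2 h after dosing; loss of signal relative to DMSO baseline marks displacement. Primary screen in duplicate at 25 uM, actives retested in concentration series.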

Assay [10] addresses Androgen Receptor/SRC-1 Co-activator, AR (gene 367) (UniProt P10275). Kind of assay: OT_AR_ARSRC1_0960: Odyssey Thera (OT) 16-hour HEK293T Protein-Complementation Assay for Androgen Receptor/SRC-1 Co-activator (AID 2283353).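 Note: actives raise the signal above DMSO so potency reflects increased AR and SRC-1 complex.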 The method, boiled down: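 Readout: 488 nm nuclear-to-cytoplasmic fluorescence ratio from imaging of at least 400 cells per image, 16 h post-dose. Reporter is Venus YFP complementation between AR and SRC-1 fusions, stably expressed in HEK293T; activity scored upward relative to DMSO.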

The target is the same in assay [11]. Put plainly: OT_AR_ARSRC1_0480: Odyssey Thera (OT) 8-hour HEK293T Protein-Complementation Assay for Androgen Receptor/SRC-1 Co-activator (AID 2283354).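 Note: hits raise the complementation signal above DMSO so AC50 marks enhancers.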 The method, boiled down: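 Reconstituted split-Venus YFP signal from AR–SRC-1 interaction, read by imaging 8 h post-dose in stable HEK293T lines. The 488 nm nucleus-to-cytoplasm ratio (≥400 cells/image) was fitted upward against DMSO.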

The target of assay [12] is Retinoic acid receptor alpha (Homo sapiens) (UniProt P10276). Put plainly: NVS_NR_hRAR_Antagonist: NovaScreen (NVS) Nuclear Receptor Binding Assay for human Retinoic Acid Alpha Receptor Antagonism (RAR) (AID 2283358). The method, boiled down:
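RARalpha antagonism was read by TR-FRET as loss of binding signal versus DMSO, 2 h after chemical addition, in a biochemical format. Single-concentration duplicates (25 uM) were run first, and actives were retested in concentration series.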

The target is the same in assay [13]. Put plainly: NVS_NR_hRARa_Agonist: NovaScreen (NVS) Nuclear Receptor Binding Assay for human Retinoic Acid Alpha Receptor Agonism (RAR) (AID 2283361). The method, boiled down: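 Agonist-mode TR-FRET binding format using extracted protein, measured at 2 h post-dosing. Initial duplicate single-point screen at 25 uM preceded concentration series for actives; activity was normalized to DMSO baseline.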

Assay [14] has as its system guinea pig Dopamine Transporter (DAT), gene 100714898. Put plainly: NVS_TR_gDAT: NovaScreen (NVS) Transporter Assay for guinea pig Dopamine Transporter (DAT) (AID 2283369).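 Note: active compounds lower bound radioligand signal relative to DMSO.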 Summed up: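 Guinea pig striatal membranes; radioligand displacement measured by filter-based scintillation counting 2 h after dosing. Initial duplicate screen at 25 uM, then concentration-response up to 50 uM for hits; loss of signal versus DMSO baseline.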

In assay [15] the target is human Dopamine Transporter (DAT), SLC6A3 (gene 6531) (UniProt Q01959). Kind of assay: NVS_TR_hDAT: NovaScreen (NVS) Transporter Assay for human Dopamine Transporter (DAT) (AID 2283374).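 Note: activity means loss of bound radioligand signal relative to DMSO.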 The method, boiled down: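 Duplicate single-point screening at 25 uM preceded concentration-series follow-up of actives. Binding was measured by competitive displacement of a radioligand from DAT protein, filter-counted by scintillation 1 h after dosing. Decrease relative to DMSO taken as activity.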

Assay [16] addresses human Thyroid Receptor Alpha (TRa), THRA (gene 7067) (UniProt P10827). Put plainly: NVS_NR_hTRa_Antagonist: NovaScreen (NVS) Nuclear Receptor Binding Assay for human Thyroid Receptor Alpha Antagonism (TRa) (AID 2283362).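 Note: activity is loss of signal relative to DMSO baseline.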 The method, boiled down: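 Cell-free binding assay on extracted receptor protein, read 1 h after chemical dosing by AlphaLISA chemiluminescence; loss of signal relative to DMSO baseline marks antagonism. Primary screen ran in duplicate at 25 uM, with concentration series for actives.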

In assay [17] the target is rat Androgen Receptor (AR), Ar (gene 24208) (UniProt P15207). Put plainly: NVS_NR_rAR: NovaScreen (NVS) Nuclear Receptor Binding Assay for rat Androgen Receptor (AR) (AID 2283366). The method, boiled down: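 Actives from a duplicate single-concentration (25 uM) primary run went on to concentration series. Displacement of radioligand was counted by filtration and scintillation, 18 h post-dose, using prostate extracts from testosterone-pretreated rats, with DMSO as baseline.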

Sequence of Nuclear receptor subfamily 1 group I member 2 (Homo sapiens) (O75469 whole entry, looked up): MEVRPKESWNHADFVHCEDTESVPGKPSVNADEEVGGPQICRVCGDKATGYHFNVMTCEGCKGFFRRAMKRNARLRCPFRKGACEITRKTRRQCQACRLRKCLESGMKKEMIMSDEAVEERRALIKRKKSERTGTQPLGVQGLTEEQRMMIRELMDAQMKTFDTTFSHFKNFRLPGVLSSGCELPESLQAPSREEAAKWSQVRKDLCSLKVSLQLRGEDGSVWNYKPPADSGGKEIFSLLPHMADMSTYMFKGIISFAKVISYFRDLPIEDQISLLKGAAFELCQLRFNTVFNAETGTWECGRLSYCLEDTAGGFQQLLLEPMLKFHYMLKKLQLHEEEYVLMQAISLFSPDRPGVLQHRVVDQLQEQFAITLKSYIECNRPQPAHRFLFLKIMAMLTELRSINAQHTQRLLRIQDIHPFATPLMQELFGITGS
Sequence of Androgen Receptor/SRC-1 Co-activator, AR (gene 367) (P10275 whole entry, looked up, the tested form may be a part): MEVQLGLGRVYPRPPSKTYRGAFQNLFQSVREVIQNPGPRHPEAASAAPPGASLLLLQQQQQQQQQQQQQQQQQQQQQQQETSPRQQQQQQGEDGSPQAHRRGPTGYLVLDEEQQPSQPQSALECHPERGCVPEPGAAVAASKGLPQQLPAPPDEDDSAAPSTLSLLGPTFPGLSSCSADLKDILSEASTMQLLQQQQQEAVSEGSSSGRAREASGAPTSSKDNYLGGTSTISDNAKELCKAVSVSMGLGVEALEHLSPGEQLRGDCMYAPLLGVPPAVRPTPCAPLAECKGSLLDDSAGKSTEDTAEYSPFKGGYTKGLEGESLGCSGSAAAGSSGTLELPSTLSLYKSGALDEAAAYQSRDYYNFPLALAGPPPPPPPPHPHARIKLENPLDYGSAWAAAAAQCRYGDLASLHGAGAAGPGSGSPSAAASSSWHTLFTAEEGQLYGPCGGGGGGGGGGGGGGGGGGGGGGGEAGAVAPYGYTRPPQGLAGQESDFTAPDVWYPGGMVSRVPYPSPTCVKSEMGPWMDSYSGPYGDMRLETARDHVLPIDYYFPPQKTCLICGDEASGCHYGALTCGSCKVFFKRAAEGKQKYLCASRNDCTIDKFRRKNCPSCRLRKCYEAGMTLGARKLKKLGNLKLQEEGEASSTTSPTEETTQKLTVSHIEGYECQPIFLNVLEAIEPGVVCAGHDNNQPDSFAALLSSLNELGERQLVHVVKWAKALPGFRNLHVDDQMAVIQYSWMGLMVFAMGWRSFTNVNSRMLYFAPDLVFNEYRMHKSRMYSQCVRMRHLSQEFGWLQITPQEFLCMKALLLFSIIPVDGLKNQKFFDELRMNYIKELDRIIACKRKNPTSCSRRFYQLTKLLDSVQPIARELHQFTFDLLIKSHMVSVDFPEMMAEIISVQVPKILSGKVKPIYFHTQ
Sequence of Estrogen receptor (Homo sapiens) (P03372 whole entry, looked up, the tested form may be a part): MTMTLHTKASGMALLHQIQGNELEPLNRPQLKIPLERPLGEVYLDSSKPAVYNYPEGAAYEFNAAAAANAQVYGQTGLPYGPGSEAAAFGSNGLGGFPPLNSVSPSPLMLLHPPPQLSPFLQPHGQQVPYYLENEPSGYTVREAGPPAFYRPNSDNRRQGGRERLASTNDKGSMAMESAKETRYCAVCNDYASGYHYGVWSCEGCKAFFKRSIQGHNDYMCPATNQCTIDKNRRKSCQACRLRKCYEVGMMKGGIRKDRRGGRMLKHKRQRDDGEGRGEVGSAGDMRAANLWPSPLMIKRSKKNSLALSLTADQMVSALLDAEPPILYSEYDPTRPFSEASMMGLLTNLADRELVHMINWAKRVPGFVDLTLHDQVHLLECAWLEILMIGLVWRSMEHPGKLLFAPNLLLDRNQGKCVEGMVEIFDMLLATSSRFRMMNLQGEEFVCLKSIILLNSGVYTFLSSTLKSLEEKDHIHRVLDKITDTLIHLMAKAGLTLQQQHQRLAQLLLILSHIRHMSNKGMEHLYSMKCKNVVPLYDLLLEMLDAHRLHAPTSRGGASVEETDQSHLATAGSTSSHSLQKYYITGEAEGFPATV
T1 sequence (P03372 whole entry, looked up, the tested form may be a part): as above
T1 sequence (Q92731 whole entry, looked up, the tested form may be a part): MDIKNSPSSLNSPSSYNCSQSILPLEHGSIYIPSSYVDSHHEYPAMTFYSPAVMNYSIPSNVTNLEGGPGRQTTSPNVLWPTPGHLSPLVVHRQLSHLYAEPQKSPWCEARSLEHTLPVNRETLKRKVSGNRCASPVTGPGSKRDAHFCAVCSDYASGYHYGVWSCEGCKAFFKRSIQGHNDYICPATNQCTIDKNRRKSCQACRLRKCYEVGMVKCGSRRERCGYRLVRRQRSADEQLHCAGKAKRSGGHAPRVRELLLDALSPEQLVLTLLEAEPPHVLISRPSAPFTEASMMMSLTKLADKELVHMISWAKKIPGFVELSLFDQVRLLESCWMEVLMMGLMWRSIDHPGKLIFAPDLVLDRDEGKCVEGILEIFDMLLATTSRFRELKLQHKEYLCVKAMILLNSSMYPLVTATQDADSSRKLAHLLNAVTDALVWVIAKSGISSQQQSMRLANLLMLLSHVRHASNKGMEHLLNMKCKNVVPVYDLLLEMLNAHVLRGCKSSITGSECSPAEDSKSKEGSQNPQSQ
Sequence of Peroxisome proliferator-activated receptor gamma (Homo sapiens) (P37231 whole entry, looked up): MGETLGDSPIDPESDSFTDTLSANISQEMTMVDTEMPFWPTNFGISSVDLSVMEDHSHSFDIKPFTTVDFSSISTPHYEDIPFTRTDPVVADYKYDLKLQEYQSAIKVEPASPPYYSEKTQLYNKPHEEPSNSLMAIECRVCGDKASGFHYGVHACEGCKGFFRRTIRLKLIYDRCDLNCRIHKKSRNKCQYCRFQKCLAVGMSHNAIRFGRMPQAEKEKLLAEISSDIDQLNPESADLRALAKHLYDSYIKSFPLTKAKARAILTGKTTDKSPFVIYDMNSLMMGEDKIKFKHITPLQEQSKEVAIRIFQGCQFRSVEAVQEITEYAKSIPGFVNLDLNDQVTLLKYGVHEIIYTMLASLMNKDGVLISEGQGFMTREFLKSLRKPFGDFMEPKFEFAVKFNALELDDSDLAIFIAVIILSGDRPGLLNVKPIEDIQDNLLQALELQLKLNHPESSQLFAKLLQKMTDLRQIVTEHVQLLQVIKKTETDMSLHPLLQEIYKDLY
Sequence of Estrogen receptor beta (Homo sapiens) (Q92731 whole entry, looked up, the tested form may be a part): as the sequence (Q92731 whole entry, looked up, the tested form may be a part) above
Sequence of Retinoic acid receptor alpha (Homo sapiens) (P10276 whole entry, looked up): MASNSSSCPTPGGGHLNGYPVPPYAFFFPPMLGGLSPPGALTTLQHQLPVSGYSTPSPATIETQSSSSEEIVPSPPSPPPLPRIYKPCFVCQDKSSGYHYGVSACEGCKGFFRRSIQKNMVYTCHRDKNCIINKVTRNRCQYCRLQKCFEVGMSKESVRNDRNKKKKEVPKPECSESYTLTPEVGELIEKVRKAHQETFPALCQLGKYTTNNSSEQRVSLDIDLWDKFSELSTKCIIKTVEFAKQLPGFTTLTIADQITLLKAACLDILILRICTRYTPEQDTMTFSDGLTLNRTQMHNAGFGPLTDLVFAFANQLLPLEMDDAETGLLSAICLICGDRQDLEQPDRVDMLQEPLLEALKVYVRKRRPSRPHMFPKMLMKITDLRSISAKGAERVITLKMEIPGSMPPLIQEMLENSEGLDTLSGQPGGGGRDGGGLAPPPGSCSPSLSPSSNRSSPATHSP
Sequence of Glucocorticoid receptor (Homo sapiens) (P04150 whole entry, looked up): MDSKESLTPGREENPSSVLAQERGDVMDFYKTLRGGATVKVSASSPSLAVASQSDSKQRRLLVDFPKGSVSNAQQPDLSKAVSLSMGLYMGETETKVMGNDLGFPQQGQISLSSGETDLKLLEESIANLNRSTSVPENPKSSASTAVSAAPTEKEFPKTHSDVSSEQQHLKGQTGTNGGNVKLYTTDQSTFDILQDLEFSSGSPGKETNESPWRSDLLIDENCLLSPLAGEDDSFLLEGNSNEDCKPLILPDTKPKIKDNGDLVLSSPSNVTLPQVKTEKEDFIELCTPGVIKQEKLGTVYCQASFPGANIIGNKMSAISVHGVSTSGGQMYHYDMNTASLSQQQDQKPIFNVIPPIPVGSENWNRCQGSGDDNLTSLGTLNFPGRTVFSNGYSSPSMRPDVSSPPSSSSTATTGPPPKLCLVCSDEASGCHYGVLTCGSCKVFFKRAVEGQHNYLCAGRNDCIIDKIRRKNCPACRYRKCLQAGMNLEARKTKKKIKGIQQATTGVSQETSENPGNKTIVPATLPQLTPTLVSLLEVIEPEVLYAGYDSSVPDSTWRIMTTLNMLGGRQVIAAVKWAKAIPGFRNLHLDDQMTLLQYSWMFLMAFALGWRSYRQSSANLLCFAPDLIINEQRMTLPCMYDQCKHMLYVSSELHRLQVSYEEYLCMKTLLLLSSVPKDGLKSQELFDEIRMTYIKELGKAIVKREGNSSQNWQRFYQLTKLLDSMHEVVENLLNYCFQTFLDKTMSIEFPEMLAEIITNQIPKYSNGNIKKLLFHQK
Sequence of human Peroxisome Proliferator-activated Receptor alpha (PPARa), PPARA (gene 5465) (Q07869 whole entry, looked up): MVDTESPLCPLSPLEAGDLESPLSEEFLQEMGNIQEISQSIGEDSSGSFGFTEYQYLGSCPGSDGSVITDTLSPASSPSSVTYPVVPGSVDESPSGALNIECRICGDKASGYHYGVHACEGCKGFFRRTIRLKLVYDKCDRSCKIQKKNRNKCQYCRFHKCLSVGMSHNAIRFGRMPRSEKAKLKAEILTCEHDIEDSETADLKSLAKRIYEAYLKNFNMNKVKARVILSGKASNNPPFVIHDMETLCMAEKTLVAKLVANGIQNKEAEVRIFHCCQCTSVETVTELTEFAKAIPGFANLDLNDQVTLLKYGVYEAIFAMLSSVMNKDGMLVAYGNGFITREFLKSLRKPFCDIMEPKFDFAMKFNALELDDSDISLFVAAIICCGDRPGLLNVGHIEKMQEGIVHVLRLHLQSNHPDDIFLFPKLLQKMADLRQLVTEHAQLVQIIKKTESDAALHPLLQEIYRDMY

In general, AC50 refers to the midpoint of the concentration-response curve, whichever way the signal moves. Regarding `CCCCCCCC/C=C\CCCCCCCC(=O)N(C)CC(=O)O`, the outcome in assay [1], in assay [2], in assay [3], in assay [4], in [5] and in assay [7] was inactive. For the same compound, in [6], the AC50 was 4.85 µM (active).

Regarding `CC(C)(C)C(=O)C1C(=O)c2ccccc2C1=O`, the outcome in assay [8] was inactive.

As for `O=C(c1ccccc1)c1ccc(O)cc1O`, the AC50 in assay [8] was 1.42 µM (active); in assay [1], 22.7 µM (active).

Consider `CCCCOC(=O)C(C)O` (stereo not given), for which the call in assay [8] and in [1] was inactive.

For the compound `CCOC(OCC)OCC`, the compound was classed as inactive in assay [1], in assay [2], in assay [3], in assay [4], in [7] and in assay [9].

As for `CC(C)(C)c1cc(Cc2cc(C(C)(C)C)c(O)c(C(C)(C)C)c2)cc(C(C)(C)C)c1O`, the outcome in [1], in [2], in [3], in assay [4], in [7] and in assay [9] was inactive.

As for `CCC(Cc1c(I)cc(I)c(N)c1I)C(=O)O` (stereo not given), the compound was classed as inactive in [8] and in [1].

`Cc1ccc(O)c(-n2nc3ccccc3n2)c1`: the outcome in assay [8], in [1], in assay [2], in [3] and in assay [4] was inactive.

As for `CCCCCCCCCCCCC[N+](C)(C)Cc1ccccc1`, the result in assay [1], in assay [4], in assay [6] and in [9] was inactive. The AC50 is 14.7 µM (active) in assay [10]; 14.6 µM (active) in assay [11]; 9.07 µM (active) in assay [12]; 21 µM (active) in [5]; 13.4 µM (active) in assay [13]; 3.9 µM (active) in [7].

Take `O=C1C=CC(=O)N1c1ccc(Cc2ccc(N3C(=O)C=CC3=O)cc2)cc1`: the outcome in assay [8] and in [15] was inactive. Further, the AC50 in assay [14] is 11.3 µM (active).

Turning to `CCCCOC(=O)[C@H](C)O`, the compound was called inactive in [1].

Take `O=C1C=CC(=O)N1c1ccccc1`: the call in assay [1] and in assay [3] was inactive. For the same compound, the AC50 is 16.4 µM (active) in [10] and 25.6 µM (active) in [11].

As to `CCN=c1cc2oc3cc(NCC)c(C)cc3c(-c3ccccc3C(=O)OCC)c-2cc1C`, the AC50 in [8] was 5.29 µM (active); in [1] it was 62.3 µM (active); in assay [2] it was 71.3 µM (active); in assay [10], 0.55 µM (active); in [11], 12.5 µM (active); in assay [4], 55.1 µM (active). In addition, the concentration at half-maximal activity (AC50) is 18.1 µM (active) in [13], 38.3 µM (active) in [16], 9.39 µM (active) in assay [6] and 6.57 µM (active) in [17]. In addition, the result in assay [3] was inactive.

The values above are taken from PubChem BioAssay (EPA / NIEHS).
